PubChem BioAssay (NCI)
The panel holds about 79,000 compounds, 15% with a hit somewhere; the sample as a whole holds those more often. Activity calls are given as the source filed them. Cut-off read from the data, not from the text of the source: active = growth inhibition above about 70%; inactive = the rest.

Experiments:
[1] = NCI Yeast Anticancer Drug Screen. Data for the rad52 strain (AID 147);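 note: 0% = growth of vehicle-treated control cultures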; details: S. cerevisiae rad52 mutant growth inhibition, hits give high values
Outline: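 Screen used a yeast mutant impaired in DNA repair. After compound exposure, growth was measured. Values reflect inhibition compared with vehicle-treated cells.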

[2] = NCI Yeast Anticancer Drug Screen. Data for the wt1 strain (AID 149);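 note: 0% = growth of vehicle-treated wt1 cultures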; details: S. cerevisiae wt1 strain (SPY 50644) growth inhibition, hits give high values
Outline: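 Using yeast strain wt1, compound-induced growth inhibition was determined against vehicle-treated cultures.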

[3] = NCI Yeast Anticancer Drug Screen. Data for the rad50EPP+ strain (AID 151);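 note: 0% = growth of vehicle-treated control cultures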; details: S. cerevisiae rad50 mutant strain, hits give high values
Outline: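 Exposing the rad50EPP+ strain to each compound, growth was compared with vehicle-only cultures to give inhibition.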

[4] = NCI Yeast Anticancer Drug Screen. Data for the mgt1 strain (AID 153); details: S. cerevisiae mgt1 mutant growth inhibition, hits give high values
Outline: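 Genetically defined yeast (mgt1) treated with compound; inhibition of growth expressed against vehicle-treated controls.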

[5] = NCI Yeast Anticancer Drug Screen. Data for the rad50 strain (AID 155);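 note: 0% = growth of vehicle-only cultures of the same strain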; details: S. cerevisiae rad50 strain growth inhibition, hits give high values
Outline: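 Relative growth inhibition (compound vs vehicle) was measured in yeast with a defined repair-gene alteration.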

[6] = NCI Yeast Anticancer Drug Screen. Data for the mec2-1 strain (AID 157); details: S. cerevisiae mec2-1 strain, hits give high values
Outline: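 Readout is yeast growth inhibition, normalised to vehicle-treated controls, in the mec2-1 strain exposed to compound.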

[7] = NCI Yeast Anticancer Drug Screen. Data for the rad14 strain (AID 159);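 note: 0% = growth of vehicle-treated control cultures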; details: S. cerevisiae rad14 strain growth inhibition, hits give high values
Outline: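 Screen for anticancer potential: a yeast strain altered in DNA damage repair is grown with compound, and reduced growth is quantified against vehicle controls.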

[8] = NCI Yeast Anticancer Drug Screen. Data for the sgs1 mgt1 strain (AID 161);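 note: 0% = growth of cultures given vehicle only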; details: S. cerevisiae sgs1 mgt1 strain, hits give high values
Outline: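 Growth of a repair-deficient yeast mutant was monitored after compound treatment and expressed as inhibition relative to vehicle-treated cultures.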

[9] = NCI Yeast Anticancer Drug Screen. Data for the CLN2oe strain (AID 163);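 note: 0% = growth of vehicle-only control cultures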; details: S. cerevisiae CLN2oe strain, hits give high values
Outline: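 Values reflect how much compound exposure reduced yeast growth, referenced to vehicle-exposed cells. Assay organism is a strain with a defined genetic change affecting cell-cycle control.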

[10] = NCI Yeast Anticancer Drug Screen. Data for the cln2 rad14 strain (AID 165);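 note: 0% = growth equal to vehicle treated cultures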; details: S. cerevisiae cln2 rad14 strain, hits give high values
Outline: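 Relative to vehicle controls, growth inhibition of compound-treated cln2 rad14 yeast was recorded.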

[11] = NCI Yeast Anticancer Drug Screen. Data for the bub3 strain (AID 167); details: S. cerevisiae bub3 mutant strain, hits give high values
Outline: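 Screening used yeast with an engineered genetic alteration affecting cell cycle control. Compound-exposed cultures were compared with vehicle cultures, and reduced growth was taken as inhibition.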

[12] = NCI Yeast Anticancer Drug Screen. Data for the wt2 strain (AID 169);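 note: 0% = growth of vehicle-treated yeast cultures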; details: S. cerevisiae wt2 strain growth inhibition, hits give high values
Outline: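 Values express reduction in yeast growth under compound treatment, referenced to vehicle-treated cells.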

[13] = NCI Yeast Anticancer Drug Screen. Data for the mlh1 strain (AID 171);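 note: 0% = growth of vehicle-treated control cultures of the same strain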; details: S. cerevisiae mlh1 strain growth inhibition, hits give high values
Outline: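 Steps: expose the defined-mutant yeast strain to compound; expose a parallel culture to vehicle; measure growth; express compound effect as inhibition relative to the vehicle culture.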

[14] = NCI Yeast Anticancer Drug Screen. Data for the sgs1 strain (AID 173);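 note: 0% = growth of vehicle-only control cultures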; details: S. cerevisiae sgs1 mutant, hits give high values
Outline: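 Treat defined-mutant yeast with compound; measure growth; calculate inhibition relative to vehicle-treated cells.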

[15] = NCI Yeast Anticancer Drug Screen. Data for the mlh1 rad18 strain (AID 175); details: S. cerevisiae mlh1 rad18 strain growth inhibition, hits give high values
Outline: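 Test agents were incubated with a yeast strain of defined genotype (DNA damage repair defect). Inhibition of growth was derived by comparison with vehicle-exposed cultures.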

[16] = NCI Yeast Anticancer Drug Screen. Data for the rad18 strain (AID 177); details: S. cerevisiae rad18 mutant growth inhibition, hits give high values
Outline: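 A genetically defined yeast mutant impaired in DNA damage repair was treated with test compounds, then its growth was measured against cultures receiving vehicle alone.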

[17] = at 5.0 µM (retest, dose inferred, filed as 0.5)
[18] = at 50.0 µM (retest, dose inferred, filed as 5.0)

Measured: growth inhibition

Nc1ncc(-c2ccc(Br)cc2)s1
active: [1]; at 33.0 µM 92% | [1]; at 100.0 µM 98% | [2]; at 33.0 µM 92% | [2]; at 100.0 µM 98% | [3]; at 33.0 µM 93% | [3]; at 100.0 µM 97% | [4]; at 33.0 µM 95% | [4]; at 100.0 µM 98% | [5]; at 33.0 µM 91% | [5]; at 50.0 µM 89.5% | [5]; at 100.0 µM 97% | [6]; at 33.0 µM 92% | [6]; at 50.0 µM 93% | [6]; at 100.0 µM 98% | [7]; at 33.0 µM 93% | [7]; at 100.0 µM 97% | [8]; [18] 99% | [8]; at 50.0 µM 92.7% | [9]; at 33.0 µM 90% | [9]; at 100.0 µM 97% | [10]; [18] 99% | [10]; at 50.0 µM 90.3% | [11]; at 33.0 µM 82% | [11]; [18] 99% | [11]; at 50.0 µM 89.8% | [11]; at 100.0 µM 97% | [12]; at 33.0 µM 93% | [12]; at 100.0 µM 98% | [13]; at 33.0 µM 94% | [13]; at 100.0 µM 97% | [14]; at 33.0 µM 92% | [14]; at 100.0 µM 97% | [15]; at 50.0 µM 89.9% | [16]; at 33.0 µM 91% | [16]; at 100.0 µM 97%
inactive: [1]; at 1.2 µM 20% | [1]; at 3.7 µM 35% | [1]; at 11.0 µM 36% | [2]; at 1.2 µM 9% | [2]; at 3.7 µM 17% | [2]; at 11.0 µM 22% | [3]; at 1.2 µM 19% | [3]; at 3.7 µM 29% | [3]; at 11.0 µM 47% | [4]; at 1.2 µM 1% | [4]; at 3.7 µM -1% | [4]; at 11.0 µM 2% | [5]; at 1.2 µM 7% | [5]; at 3.7 µM 7% | [5]; [17] 51% | [5]; at 11.0 µM 13% | [5]; [18] 51% | [6]; at 1.2 µM -22% | [6]; at 3.7 µM -1% | [6]; [17] 53% | [6]; at 11.0 µM -15% | [6]; [18] 55% | [7]; at 1.2 µM -25% | [7]; at 3.7 µM -8% | [7]; at 11.0 µM -1% | [8]; [17] 18% | [9]; at 1.2 µM 21% | [9]; at 3.7 µM 3% | [9]; at 11.0 µM -7% | [10]; [17] 56% | [11]; at 1.2 µM -8% | [11]; at 3.7 µM -8% | [11]; [17] -18% | [11]; at 11.0 µM -11% | [12]; at 1.2 µM 8% | [12]; at 3.7 µM 8% | [12]; at 11.0 µM 8% | [13]; at 1.2 µM -9% | [13]; at 3.7 µM -14% | [13]; at 11.0 µM -1% | [14]; at 1.2 µM 19% | [14]; at 3.7 µM 26% | [14]; at 11.0 µM 34% | [15]; [17] 39% | [15]; [18] 55% | [16]; at 1.2 µM -29% | [16]; at 3.7 µM -30% | [16]; at 11.0 µM -16%
